Experimental data as given in PubChem BioAssay (NCATS).
Where “and” joins values, the source holds several entries; their conditions need not be identical. Identical values can stand only once. Records with an inconclusive call do not appear. Calls of active or inactive are those of the source. Calls follow the shape of the dose curve; as a rule, active = well fitted cell-killing curve with a large enough effect; inconclusive = small, poorly fitted or top-dose-only effect; inactive = flat fitted curve, though single readings scatter.

test: Cellular viability qHTS for adrenocortical cancer (ACC) cell line SW-13 (AID 1963989); settings: SW-13 ACC cells viability, CellTiter-Glo, 48 h; activity (max response): hits give low values; also: nearly all actives have a fitted effect of over 65% in size;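 as to activity (max response): cells grown in serum-free medium with ITS supplement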
From the text: PI: Naris Nilubol, MD Surgical Oncology Program, National Cancer Institute (NCI) National Institute of Health (NIH), Bethesda, Maryland Adrenocortical cancer (ACC) is a rare malignancy with poor survival outcomes and few treatment options. Currently, mitotane is the only FDA-approved therapy for ACC. Although adjuvant radiation therapy is rarely utilized, it has the potential to improve survival in select cases. Through a quantitative high-throughput drug screen (qHTS), we identified auranofin (AF), a thioredoxin reductase (TXNRD) inhibitor, as a promising candidate drug. This study aims to evaluate whether AF can enhance the efficacy of radiation therapy in the treatment of ACC. Two human ACC cell lines, SW-13 and NCI-H295R, were screened using the National Center for Advancing Translational Sciences (NCATS) Pharmaceutical Collection (NPC) and the Mechanism Interrogation PlatE (MIPE) library (~4,991 compounds). CellTiter-Glo (Cat # G7570, Promega, Madison, WI) was utilized to measure cell viability. Described herein are the results of the corresponding viability assay.
PROTOCOL TABLE (as described by Inglese J, Shamu CE and Guy RK. 2007) SEQUENCE No. (e.g., 1, 2, 3, etc.); […] (e.g., Cells, Incubation, Reagent, etc.); VALUE; DESCRIPTION. 1; Cells; 5 uL; white, solid-bottom, 1536-well tissue-culture treated plates. 2; Time; overnight culture at 37C with 5% CO2. 3; Compounds and control; 23 nL; Kalypsis pin tool (Wako USA) equipped with a 1536-well pin head to transfer to the assay plates. 4; Time; 48 hours; 37C with 5% CO2. 5; Reagent; 4 uL; CellTiter-Glo luminescent substrate mix. 6; Time; 20 min at room temperature. 7; Detection; Luminescence; ViewLux plate reader NOTES (numbers refer to Sequence numbers above) 1. SW13 cells were harvested from a T175 flask and resuspended in ITS-supplemented DMEM serum-free medium at a concentration of 300 000 cells/mL. Then 5 uL of resuspended cells were dispensed into each well of white, solid-bottom, 1536-well tissue-culture-treated plates using a multidrop combi dispenser. The plates were covered with stainless steel gasket lids. 2-3. The plates were cultured overnight at 37C with 5% CO2. Twenty-three nL of compounds (eight selected concentrations from the NPC / MIPE) or positive control (10 mM stock of bortezomib) in DMSO was transferred to each well of the assay plate using a pin tool (Kalypsys, San Diego, CA, USA). The final concentration of the compounds in the 5 uL assay volume ranged from 0.5 nM to 46 uM. 4-6. After 48 hours of incubation at 37C and 5% CO2, 4 uL of CellTilter-Glo luminescent substrate mix (Promega, Madison, WI, USA) was added to each well. Then the plates were incubated for 20 minutes at room temperature. 7. After incubation, luminescence was measured using a ViewLux plate reader (PerkinElmer, Waltham, MA, USA) with a clear filter was used to measure the number of metabolically competent cells. To determine compound activity in the qHTS assay, the titration-response data for each sample was plotted and modeled by a four-parameter logistic fit yielding IC50 and efficacy (maximal response) values. […] REFERENCES: Inglese J, Shamu CE and Guy RK, Reporting data from high throughput screening of small molecule libraries, Nature Chemical Biology, 2007, 3(8): 438-441. doi.org/10.1038/nchembio0807-438.
% is scaled to controls: 0 for no effect and ±100 for the full control effect; potency is read from the fitted curve at half-maximal effect.

Compound | activity (max response) | Potency
CCCOC(=O)c1cncn1C(C)c1ccccc1 (stereo not given) | 12% (inactive) | 
CC(NC(C)(C)C)C(=O)c1cccc(Cl)c1 (stereo not given) | 8.14% (inactive) and 1.12% (inactive) | 
COc1cc([C@@H]2c3cc4c(cc3[C@@H](O)C3COC(=O)C32)OCO4)cc(OC)c1O (stereo not given in full) |  | 0.316 µM (active)
CNC(C)Cc1ccc2c(c1)OCO2 (stereo not given) | -2% (inactive) | 
CC1NCCOC1c1ccccc1 (stereo not given) | -0.553% (inactive) | 
CS(=O)(=O)c1ccc(C(=O)C2C(=O)CCCC2=O)c([N+](=O)[O-])c1 | -0.0273% (inactive) | 
CC(C)[C@H]1C(=O)N[C@H](CO)Cc2c[nH]c3cccc(c23)N1C | -2.75% (inactive) | 
CN(C)CCc1c[nH]c2ccccc12 | -12.4% (inactive) | 
CCC(COC(=O)c1cc(OC)c(OC)c(OC)c1)(c1ccccc1)N(C)C (stereo not given) | -2.65% (inactive) | 
CN1C(=O)CN=C(c2ccccc2)c2cc([N+](=O)[O-])ccc21 | 6.26% (inactive) | 
ClCc1cccc(Cl)c1 | 11% (inactive) | 
Nc1c(Cl)c(Cl)c(Cl)c(Cl)c1Cl | -9.89% (inactive) | 
COc1ccc2c(C(=O)c3ccc(Cl)cc3)c(C)n(CC(=O)O)c2c1 | 8.1% (inactive) | 
NC1=NC(=O)C(c2ccccc2)O1 (stereo not given) | 8.75% (inactive) | 
Nc1ccc(Cl)cc1 | 5.53% (inactive) | 
O=C(CCCCl)c1ccc(F)cc1 | 6.97% (inactive) | 
C[N+]1(C)[C@@H]2CC[C@H]1CC(OC(=O)C(CO)c1ccccc1)C2 (stereo not given in full) | -4.66% (inactive) | 
O=C(O)CCCOc1ccc(Cl)cc1Cl | -0.391% (inactive) | 
Cc1cc(SCc2sc(-c3ccc(C(F)(F)F)c(F)c3)nc2C)ccc1OCC(=O)O | -20.9% (inactive) | 
CN1C(=O)NC(=O)C(C)(C2=CCCCC2)C1=O (stereo not given) | -0.484% (inactive) | 

Compound | activity (max response) | Potency
c1ccc2c(c1)Nc1ccccc1S2 | -23.4% (inactive) | 
C[C@]12CC[C@H]3[C@@H](CC=C4C[C@@H](O)CC[C@@]43C)[C@@H]1CC[C@@H]2O | 5.93% (inactive) | 
COc1ccc2c3c1O[C@H]1[C@@H](O)C=C[C@H]4[C@@H](C2)N(C)CC[C@@]341 |  | 14.1 µM (active)
c1cc2ccc3cccc4ccc(c1)c2c34 | -9.29% (inactive) | 
CCC(C(N)=O)N1CCCC1=O (stereo not given) | -1.47% (inactive) | 
Oc1cccc2cccnc12 | -4.07% (inactive) and 11.1% (inactive) | 
C[C@H](N)C(=O)c1ccccc1 | -8.86% (inactive) | 
CCOC(=O)C(c1c(O)c2ccccc2oc1=O)c1c(O)c2ccccc2oc1=O | 16.4% (inactive) | 
C[C@@H]1O[C@@H](O[C@H]2C[C@@H](O)[C@]3(CO)[C@H]4[C@H](O)C[C@]5(C)[C@@H](C6=CC(=O)OC6)CC[C@]5(O)[C@@H]4CC[C@]3(O)C2)[C@H](O)[C@H](O)[C@H]1O |  | 20.6 nM (active) and 44.7 nM (active)
O=C(O)CNC(=O)c1c(O)c2ccccc2n(Cc2ccccc2)c1=O | 3.51% (inactive) | 
O=C1CC[C@@]2(O)[C@H]3Cc4ccc(O)c5c4[C@@]2(CCN3CC2CC2)[C@H]1O5 | 9.15% (inactive) and -5.08% (inactive) | 
NC(=O)CN1CCCC1=O | 11.9% (inactive) | 
c1ccc(CN2CCNCC2)cc1 | -9.53% (inactive) | 
Cc1ncc(CNC(=O)N(CCCl)N=O)c(N)n1 | 2.91% (inactive) | 
O=C1OC(CCN2CCCCC2)OC1(c1ccccc1)c1ccccc1 (stereo not given) | 2.23% (inactive) | 
C=CCN1C[C@H](C)N([C@H](c2ccc(C(=O)N(CC)CC)cc2)c2cccc(OC)c2)C[C@H]1C | -5.15% (inactive) | 
CC(=O)[O][Hg][c]1ccccc1 |  | 1.3 µM (active)
O=C(O)c1ccc(=O)[nH]c1 | 7.49% (inactive) | 
Cc1nc2ccccc2c(=O)n1-c1ccccc1Cl | -17.2% (inactive) | 
C=C(C)[C@@H]1CCC(C)=C[C@H]1c1c(O)cc(CCCCC)cc1O |  | 31.6 µM (active)
